Values joined by “and” are separate entries in the source; they are usually repeats but may differ in a detail not shown here. Equal entries are not always repeated. Some structures have more than one record in an assay (separate samples or runs), and their calls can disagree. Active and inactive are the calls of the source. Rule for the calls: active = hit-call score of the fitted dose curve at least 0.9, where 1 is the maximum; inactive = score below 0.9.

Our source for the outcome and AC50 values is PubChem BioAssay (EPA / NIEHS).

Assay [1] in a line: ATG_GLI_CIS: Attagene CIS-FACTORIAL HepG2 Assay for human Zinc Finger Protein GLI1 (AID 2282945). The settings on record: HepG2, Attagene cis-factorial reporter mRNA, GLI element; actives raise or lower the signal. Summed up: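 Bidirectional curve fits relative to DMSO, using reporter mRNA levels from RT-PCR plus capillary electrophoresis. Cells were HepG2 transiently carrying cis-regulated reporter constructs, harvested 24 h after dosing.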

Assay [2] deals with Bile acid receptor (Homo sapiens) (UniProt Q96RI1). The assay is described as follows: ATG_IR1_CIS: Attagene CIS-FACTORIAL HepG2 Assay for human Nuclear Receptor Subfamily 1 Group H Member 4 (NR1H4), IR1 submotif (AID 2282946). The settings on record: IR1 reporter transcription, actives raise or lower the signal. Summed up:
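Cells (human HepG2) carry transiently transfected cis-promoter reporter transcription units. Compounds are incubated 24 h, total RNA is reverse-transcribed and amplified, and labelled fragments are resolved by capillary electrophoresis. Curves use DMSO as baseline.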

A short description of assay [3]: ATG_ISRE_CIS: Attagene CIS-FACTORIAL HepG2 Assay for human Interferon Regulatory Factor 1 (IRF1) binding to an Interferon-Stimulated Response Element (ISRE) (AID 2282948). As to conditions: HepG2 ISRE cis-reporter (Attagene), mRNA transcription readout; actives raise or lower the signal. Summed up:
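Transiently transfected HepG2 cells carrying cis-element reporter units, dosed 24 hours. Reporter mRNA quantified by RT-PCR, fluorescent primer extension, HpaI digestion and capillary electrophoresis. Bidirectional fitting relative to DMSO.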

Assay [4] is described as follows: ATG_M_32_CIS: Attagene CIS-FACTORIAL HepG2 Assay for M32 Transcription Factor (Internal Marker) (AID 2282949).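 Note: background control marker of the multiplexed CIS panel rather than a real target.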 As to conditions: HepG2 Attagene cis-factorial M32 reporter, mRNA; actives raise or lower the signal. Summed up:
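Following 24 h chemical exposure of HepG2 cells transiently expressing cis-promoter reporter constructs, reporter transcript levels were determined by RT-PCR with fluorescent labelling and capillary electrophoresis, then fitted bidirectionally against DMSO.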

Assay [5] deals with Hypoxia-inducible factor 1-alpha (Homo sapiens) (UniProt Q16665). The assay can be described thus: ATG_HIF1a_CIS: Attagene CIS-FACTORIAL HepG2 Assay for human Hypoxia Inducible Factor 1 (HIF1A) (AID 2282951). As to conditions: HepG2 Attagene cis-factorial HIF1a reporter transcription; actives raise or lower the signal. The method in brief: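 Dosed 24 h, transfected HepG2 cells yielded total RNA whose reporter transcripts were RT-PCR-amplified and sized by capillary electrophoresis using fluorescent labelling; DMSO defined baseline, with gain and loss of signal both fitted.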
Sequence of Hypoxia-inducible factor 1-alpha (Homo sapiens) (Q16665 whole entry, looked up): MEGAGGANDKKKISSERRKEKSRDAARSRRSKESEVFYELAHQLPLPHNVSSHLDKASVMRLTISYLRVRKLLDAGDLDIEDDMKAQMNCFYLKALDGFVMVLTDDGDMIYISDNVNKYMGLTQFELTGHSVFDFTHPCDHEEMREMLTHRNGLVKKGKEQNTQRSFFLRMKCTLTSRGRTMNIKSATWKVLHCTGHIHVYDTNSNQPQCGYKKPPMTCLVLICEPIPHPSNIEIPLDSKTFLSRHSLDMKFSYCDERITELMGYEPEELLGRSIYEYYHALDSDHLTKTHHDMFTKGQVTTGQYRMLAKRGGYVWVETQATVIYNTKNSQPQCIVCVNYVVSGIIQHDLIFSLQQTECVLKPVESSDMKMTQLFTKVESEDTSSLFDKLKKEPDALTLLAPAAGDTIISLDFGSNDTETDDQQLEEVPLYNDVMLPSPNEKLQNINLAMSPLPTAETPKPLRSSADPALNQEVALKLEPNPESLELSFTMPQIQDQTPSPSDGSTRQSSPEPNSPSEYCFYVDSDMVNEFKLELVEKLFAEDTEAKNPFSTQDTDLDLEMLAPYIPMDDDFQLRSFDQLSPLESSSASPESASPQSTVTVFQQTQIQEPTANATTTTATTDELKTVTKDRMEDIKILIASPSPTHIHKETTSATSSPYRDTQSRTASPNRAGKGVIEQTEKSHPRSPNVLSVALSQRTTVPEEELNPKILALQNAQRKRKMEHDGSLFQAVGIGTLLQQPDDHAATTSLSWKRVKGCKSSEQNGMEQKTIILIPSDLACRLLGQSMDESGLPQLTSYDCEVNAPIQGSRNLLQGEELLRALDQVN

The target in assay [6] is Hepatocyte nuclear factor 6 (Homo sapiens) (UniProt Q9UBC0). The assay can be described thus: ATG_HNF6_CIS: Attagene CIS-FACTORIAL HepG2 Assay for human Hepatocyte Nuclear Factor 6 (HNF6) (AID 2282952). The settings on record: HepG2 Attagene cis-factorial HNF6 reporter transcription; actives raise or lower the signal. The method in brief:
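Reporter mRNA induction or loss in HepG2 after 24 h exposure; transient cis-MRTU transfection; fragments quantified by capillary electrophoresis; bidirectional analysis, DMSO as negative control.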

Assay [7] has as its target Heat shock factor protein 1 (Homo sapiens) (UniProt Q00613). The assay can be described thus: ATG_HSE_CIS: Attagene CIS-FACTORIAL HepG2 Assay for human Heat Shock Transcription Factor 1 (HSE) (AID 2282953). As to conditions: HepG2 HSE cis-reporter, Attagene RNA transcription; actives raise or lower the signal. Summed up:
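Liver-derived HepG2 cells carry transiently introduced multiple reporter units governed by cis promoters. Reporter RNA measured 24 h post-dose through reverse transcription, PCR amplification, fluorescent labelling and capillary electrophoresis, normalised to DMSO.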

A short description of assay [8]: ATG_MRE_CIS: Attagene CIS-FACTORIAL HepG2 Assay for human Metal Responsive Element (MRE) (AID 2282954). The settings on record: HepG2 MRE cis-reporter transcription, Attagene multiplex; actives raise or lower the signal. The method in brief:
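After a 24 h chemical exposure, transiently transfected HepG2 cells yield RNA whose reporter sequences are amplified, FAM-labelled and sized by capillary electrophoresis. Curves are fitted bidirectionally relative to DMSO.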

Assay [9] in a line: ATG_GRE_CIS: Attagene CIS-FACTORIAL HepG2 Assay for human Glucocorticoid Response Elements (GRE) (AID 2282947). As to conditions: HepG2 GRE cis-reporter, Attagene multiplex mRNA; actives raise or lower the signal. The method in brief:
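Assay uses human hepatoma HepG2 cells transfected with cis-promoter reporter units, exposed 24 h. mRNA from reporters detected by RT-PCR plus capillary electrophoresis; DMSO serves as negative control and baseline.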

The nature of assay [10]: ATG_M_06_CIS: Attagene CIS-FACTORIAL HepG2 Assay for M06 Transcription Factor (Internal Marker) (AID 2282950). The settings on record: HepG2 Attagene CIS-FACTORIAL M06 internal marker reporter; actives raise or lower the signal. Summed up: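 Cells (HepG2, transiently carrying cis-driven reporter units) receive chemical for 24 h before RNA isolation. Reporter cDNA is PCR-amplified, FAM-labelled by primer extension, HpaI-digested and sized on a capillary analyser.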

Sequence of Heat shock factor protein 1 (Homo sapiens) (Q00613 whole entry, looked up): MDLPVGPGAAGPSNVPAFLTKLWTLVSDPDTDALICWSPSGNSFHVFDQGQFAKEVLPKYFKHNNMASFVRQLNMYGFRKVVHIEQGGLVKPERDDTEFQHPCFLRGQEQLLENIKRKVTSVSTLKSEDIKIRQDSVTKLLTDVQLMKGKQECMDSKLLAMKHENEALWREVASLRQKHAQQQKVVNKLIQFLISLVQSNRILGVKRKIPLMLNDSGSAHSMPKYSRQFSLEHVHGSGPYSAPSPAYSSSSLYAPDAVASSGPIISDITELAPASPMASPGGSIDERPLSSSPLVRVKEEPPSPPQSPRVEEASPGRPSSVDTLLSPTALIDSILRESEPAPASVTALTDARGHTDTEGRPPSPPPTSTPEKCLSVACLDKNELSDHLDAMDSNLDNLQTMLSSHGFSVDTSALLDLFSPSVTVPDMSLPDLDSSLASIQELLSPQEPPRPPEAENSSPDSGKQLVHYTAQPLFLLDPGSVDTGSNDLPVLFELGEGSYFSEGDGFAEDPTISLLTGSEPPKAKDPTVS
Sequence of Bile acid receptor (Homo sapiens) (Q96RI1 whole entry, looked up, the tested form may be a part): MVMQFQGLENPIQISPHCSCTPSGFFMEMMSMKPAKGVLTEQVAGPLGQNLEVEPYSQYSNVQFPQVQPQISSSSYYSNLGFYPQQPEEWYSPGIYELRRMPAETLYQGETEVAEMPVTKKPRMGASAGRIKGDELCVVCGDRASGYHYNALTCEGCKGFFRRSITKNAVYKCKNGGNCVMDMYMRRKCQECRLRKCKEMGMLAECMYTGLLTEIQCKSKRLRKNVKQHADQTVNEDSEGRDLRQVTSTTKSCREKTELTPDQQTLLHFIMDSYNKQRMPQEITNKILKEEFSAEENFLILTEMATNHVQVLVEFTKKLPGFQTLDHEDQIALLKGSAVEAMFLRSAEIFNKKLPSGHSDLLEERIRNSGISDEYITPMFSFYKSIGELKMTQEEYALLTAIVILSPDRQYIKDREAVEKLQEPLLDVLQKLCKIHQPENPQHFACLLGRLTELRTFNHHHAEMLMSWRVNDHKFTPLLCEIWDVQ
Sequence of Hepatocyte nuclear factor 6 (Homo sapiens) (Q9UBC0 whole entry, looked up, the tested form may be a part): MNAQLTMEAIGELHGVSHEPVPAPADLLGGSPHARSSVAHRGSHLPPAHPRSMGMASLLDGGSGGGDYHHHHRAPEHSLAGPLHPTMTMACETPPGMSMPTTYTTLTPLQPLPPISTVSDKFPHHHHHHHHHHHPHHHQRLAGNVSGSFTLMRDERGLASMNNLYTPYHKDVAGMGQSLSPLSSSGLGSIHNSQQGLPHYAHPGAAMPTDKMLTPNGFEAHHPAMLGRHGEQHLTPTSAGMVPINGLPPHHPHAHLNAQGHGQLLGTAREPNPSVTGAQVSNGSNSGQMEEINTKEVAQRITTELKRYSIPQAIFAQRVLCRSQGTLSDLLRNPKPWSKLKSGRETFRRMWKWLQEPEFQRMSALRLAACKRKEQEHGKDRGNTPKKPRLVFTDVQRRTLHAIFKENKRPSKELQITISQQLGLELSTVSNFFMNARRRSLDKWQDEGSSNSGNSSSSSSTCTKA

One may read the AC50 as the midpoint of the concentration-response curve, whichever way the signal moves. On to `COC(=O)N(OC)c1ccccc1COc1ccn(-c2ccc(Cl)cc2)n1`, for which the compound was classed as inactive in [1], in assay [2], in [3], in [4], in assay [5] and in [6]. The result in assay [7] was inactive. Also, in assay [8], the AC50 is 2.65 µM (active).
For the compound `CCCC1COC(Cn2cncn2)(c2ccc(Cl)cc2Cl)O1` (stereo not drawn), the result in assay [1], in assay [2], in assay [3], in assay [4], in assay [5] and in assay [6] was inactive. The result in [7] and in assay [8] was inactive. Further, the AC50 in assay [5] and in assay [8] was 50 µM (active) in each case.
As for `CCc1nn(C)c(C(=O)NCc2ccc(C(C)(C)C)cc2)c1Cl`, the result in [1], in assay [2], in assay [9], in [3], in [4] and in assay [5] was inactive. The result in assay [6] was inactive. The AC50 in assay [8] was 2.3 µM (active).
For the compound `C=CCC1=C(C)[C@@H](OC(=O)[C@@H]2[C@@H](C=C(C)C)C2(C)C)CC1=O`, the result in assay [1], in [2], in assay [3], in [4], in [10] and in [5] was inactive. Further, the outcome in assay [6] and in assay [7] was inactive. Besides, the AC50 in assay [8] was 5.26 µM (active).
As to `CCOC(=O)C(Cl)Cc1cc(-n2nc(C)n(C(F)F)c2=O)c(F)cc1Cl` (stereo not drawn), the call in assay [1], in assay [2], in [9], in assay [3], in [4] and in [5] was inactive. The outcome in [6] and in assay [8] was inactive.
As to `CC(Oc1ccc(Cl)cc1Cl)C(=O)O` (stereo not drawn), the call in assay [1], in assay [2], in assay [3], in assay [4], in assay [10] and in assay [5] was inactive. For the same compound, the outcome in assay [6] and in assay [8] was inactive.
`COC(=O)C(C)Oc1ccc(Oc2ccc(Cl)cc2Cl)cc1` (stereo not drawn): the outcome in [1], in assay [2], in [9], in assay [3], in assay [4] and in assay [5] was inactive. The call in [6] and in [8] was inactive. In addition, the AC50 in assay [2] is 76.5 µM (active).
As for `O=C(O)COc1nc(Cl)c(Cl)cc1Cl`, the call in assay [1], in [2], in assay [3], in assay [4], in assay [10] and in assay [5] was inactive. For the same compound, the outcome in [6] and in assay [8] was inactive.
For the compound `COC(=O)c1ccccc1C(=O)OC`, the call in assay [1], in [2], in assay [3], in [4], in assay [5] and in assay [6] was inactive. Besides, the compound was called inactive in assay [7] and in assay [8].
Take `COc1ccc(C(c2ccc(OC)cc2)C(Cl)(Cl)Cl)cc1`: the outcome in [1], in assay [2], in assay [9], in assay [3], in [4] and in assay [5] was inactive. For the same compound, the result in assay [6] and in [8] was inactive. The AC50 in [2] was 21.6 µM (active); in assay [5], 3.88 µM (active); in [8] it was 65.1 µM (active) and 15.6 µM (active) and 11.9 µM (active).
In the case of `N#CC(CCc1ccc(Cl)cc1)(Cn1cncn1)c1ccccc1` (stereo not drawn), the result in assay [1], in assay [2], in assay [3], in assay [4], in assay [10] and in assay [5] was inactive. For the same compound, the compound was classed as inactive in assay [6] and in assay [8].
`CC(C)C1(C)N=C(c2nc3ccccc3cc2C(=O)O)NC1=O` (stereo not drawn): the outcome in assay [1], in [2], in [3], in assay [4], in assay [10] and in [5] was inactive. Moreover, the compound was called inactive in [6], in assay [7] and in assay [8].
Regarding `Oc1ccccc1-c1ccccc1`, the AC50 in [1] was 23 µM (active); in assay [3], 68.5 µM (active); in assay [8] it was 65.7 µM (active). Also, the compound was classed as inactive in assay [1], in assay [3], in assay [4], in [5], in [6] and in assay [8].
